Inconclusive results are not listed. A number with no mark means an inactive call. The source made the active and inactive calls. The call rests on the fitted dose curve.
Test: Confirmatory qHTS for inhibitors of MERS-S pseudo-typed particle cell entry
Details: MERS-S pseudotyped particle entry, luciferase reporter; series mostly up to 57.1 µM; activity change, negative = inhibition: at the top concentration

| SMILES | Potency | activity change, negative = inhibition [%] |
| --- | --- | --- |
| COc1cc2nccc(Oc3ccc(NC(=O)NC4CC4)c(Cl)c3)c2cc1C(N)=O | 17.1 µM (active) | – |
| COc1cc(NS(C)(=O)=O)ccc1Nc1c2ccccc2nc2ccccc12 | 1.36 µM (active) | – |
| CN(C)[C@@H](CCOc1cccc2ccccc12)c1ccccc1 | 12.1 µM (active) | – |
| COc1cc(N)c(Cl)cc1C(=O)NC1CCN(CCCOc2ccc(F)cc2)CC1OC (stereo not drawn) | 15.2 µM (active) | – |
| O=c1[nH]c(=O)n([C@H]2C[C@H](O)[C@@H](CO)O2)cc1C(F)(F)F | 6.81 µM (active) | – |
| Oc1c(Cl)cc(Cl)c(Cl)c1Cc1c(O)c(Cl)cc(Cl)c1Cl | 0.857 µM (active) | – |
| C/C=C(/C)C(=O)O[C@H]1C(C)=CC23C(=O)C(C=C(CO)[C@@H](O)[C@]12O)[C@H]1[C@@H](C[C@H]3C)C1(C)C (stereo partly drawn) | – | -20.2 |
| CCCCN=C(N)N=C(N)N | – | 0 |
| CCN(CC)Cc1cc(Nc2ccnc3cc(Cl)ccc23)ccc1O | 9.61 µM (active) | – |
| COC(=O)C1=C(C)NC(C)=C(C(=O)OCC(C)C)C1c1ccccc1[N+](=O)[O-] (stereo not drawn) | 19.2 µM (active) | – |
| CC(C)OC(=O)[C@H](C)N[P@](=O)(CO[C@H](C)Cn1cnc2c(N)ncnc21)Oc1ccccc1 | 0.0152 µM (active) | – |
| CC(C)OC(=O)OCOP(=O)(CO[C@H](C)Cn1cnc2c(N)ncnc21)OCOC(=O)OC(C)C | 0.0192 µM (active) | – |
| CN(C)CCC=C1c2ccccc2C(C)(C)c2ccccc21 | 15.2 µM (active) | – |
| CC(C)(C)C(=O)OCOP(=O)(COCCn1cnc2c(N)ncnc21)OCOC(=O)C(C)(C)C | 0.0304 µM (active) | – |
| COc1cccc2c1C(=O)c1c(O)c3c(c(O)c1C2=O)C[C@@](O)(C(=O)CO)CC3OC1CC(N2CCOC(OC)C2)C(O)C(C)O1 (stereo partly drawn) | 0.215 µM (active) | – |
| CC(C)(C)c1ccc(C(=O)CCCN2CCC(OC(c3ccccc3)c3ccccc3)CC2)cc1 | 3.41 µM (active) | – |
| C[C@]12CC[C@H](O)C[C@H]1CCC1C2CC[C@]2(C)[C@@H](c3ccc(=O)oc3)C[C@H]3O[C@]132 (stereo partly drawn) | 3.83 µM (active) | – |
| Nc1nc(Cl)nc2c1ncn2C1CC(O)C(CO)O1 (stereo not drawn) | 12.1 µM (active) | – |
| CNC(=O)c1cc(Oc2ccc(NC(=O)Nc3ccc(Cl)c(C(F)(F)F)c3)c(F)c2)ccn1 | 15.2 µM (active) | – |
| NCCNc1ccc(NCCN)c2c1C(=O)c1ccncc1C2=O | 19.2 µM (active) | – |
| Cc1ccc(NC(=O)c2ccc(CN3CCN(C)CC3)cc2)cc1Nc1nccc(-c2cccnc2)n1 | 13.6 µM (active) | – |
| C[C@H]1[C@H](OC(=O)CCC(=O)O)O[C@@H]2O[C@@]3(C)CC[C@H]4[C@H](C)CC[C@@H]1[C@@]24OO3 | 0.857 µM (active) | – |
| C[n+]1c2cc(N)ccc2cc2ccc(N)cc21 (tested in a mixture with another compound) | 1.92 µM (active) | – |
| CC[C@@H]([C@H](C)O)n1ncn(-c2ccc(N3CCN(c4ccc(OC[C@@H]5CO[C@@](Cn6cncn6)(c6ccc(F)cc6F)C5)cc4)CC3)cc2)c1=O | 7.64 µM (active) | – |
| CCCCCCOC(=O)NC(=N)c1ccc(NCc2nc3cc(C(=O)N(CCC(=O)OCC)c4ccccn4)ccc3n2C)cc1 | 19.2 µM (active) | – |
| Cc1oncc1C(=O)Nc1ccc(C(F)(F)F)cc1 | – | 0 |
| c1ccc2c(c1)Sc1ccccc1N2CC1CN2CCC1CC2 (stereo not drawn) | 12.1 µM (active) | – |
| CN1CCCCC1CCN1c2ccccc2Sc2ccc(S(C)=O)cc21 (stereo not drawn) | 17.1 µM (active) | – |
